Screens as filed in PubChem BioAssay.
Rows were chosen to be rich in hits. Some 4.1% of all compounds tested hit in one or more screens of this group.
BoNT-A LC inh2 = inhibitors of Botulinum neurotoxin A light chain protease | multiplex microsphere protease substrate cleavage, flow cytometry | inhibition, % at 10 µM | hit rate 0.17% among 360,000 | AID 588499
Anthrax LF prot = anthrax lethal factor protease inhibition; hit rate 0.12% among 360,000; P15917; inhibition, % at 10 µM; multiplex microsphere protease cleavage assay, LF
Target sequence (P15917 whole entry, looked up): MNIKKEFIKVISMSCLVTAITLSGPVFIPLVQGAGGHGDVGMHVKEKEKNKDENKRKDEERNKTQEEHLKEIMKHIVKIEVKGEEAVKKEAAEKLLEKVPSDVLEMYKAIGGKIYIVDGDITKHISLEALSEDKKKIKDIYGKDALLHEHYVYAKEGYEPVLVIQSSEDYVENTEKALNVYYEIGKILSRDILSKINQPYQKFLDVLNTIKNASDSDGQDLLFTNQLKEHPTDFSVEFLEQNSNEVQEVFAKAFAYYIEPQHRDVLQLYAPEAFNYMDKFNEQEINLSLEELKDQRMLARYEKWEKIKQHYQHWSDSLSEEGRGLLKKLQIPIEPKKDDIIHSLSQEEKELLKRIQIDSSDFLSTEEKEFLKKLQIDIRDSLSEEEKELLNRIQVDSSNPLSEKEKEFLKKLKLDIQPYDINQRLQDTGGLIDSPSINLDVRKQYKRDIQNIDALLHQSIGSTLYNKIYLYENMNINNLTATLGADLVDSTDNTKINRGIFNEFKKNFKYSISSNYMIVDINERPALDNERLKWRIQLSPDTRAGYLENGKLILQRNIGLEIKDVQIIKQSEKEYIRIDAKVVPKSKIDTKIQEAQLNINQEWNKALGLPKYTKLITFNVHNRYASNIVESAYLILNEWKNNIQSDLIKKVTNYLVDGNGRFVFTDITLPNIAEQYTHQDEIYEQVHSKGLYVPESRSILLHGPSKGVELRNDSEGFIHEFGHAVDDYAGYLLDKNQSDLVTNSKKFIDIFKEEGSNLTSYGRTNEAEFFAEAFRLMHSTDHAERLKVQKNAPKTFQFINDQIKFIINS
Bead autofluor = counter-screen for toxin protease inhibitors: compound fluorescence; compound autofluorescence counterscreen, microsphere flow cytometry; active compounds read high; fluorescence intensity (test concentration not listed); hit rate 3.1% among 360,000; AID 624483; in the data active = fluorescence intensity above about 16000; inconclusive = no clear call, values can overlap the other calls
MazEF act = MazEF (E. coli) toxin RNase activation; FAM/BHQ RNA-DNA oligo cleavage fluorescence, 5 h; activation, % at 20 µM; P0AE70; hit rate 0.32% among 350,000; in the data active = activation above about 50%
DUSP3 inh = DUSP3 (human) phosphatase inhibition | recombinant VHR phosphatase, pNPP absorbance | hit rate 0.52% among 290,000 | P51452 | inhibition, % at 13.3 µM; in the data active = inhibition above about 50%
BoNT-F LC inh = inhibitors of Botulinum neurotoxin F light chain protease; hit rate 0.22% among 360,000; Multiplex microsphere protease cleavage assay, flow cytometry; inhibition, % at 10 µM; in the data active = inhibition above about 35%, passing the limit was not always enough; inconclusive = no clear call, values can overlap the other calls
A number is an active result; n = inactive; u = inconclusive; x = no result shown. Rule as the data show it, unless noted: active = inhibition above about 30%; inconclusive = no clear call, values can overlap the other calls; inactive = below that.

SMILES	BoNT-A LC inh2	Anthrax LF prot	Bead autofluor	MazEF act	DUSP3 inh	BoNT-F LC inh
CCOC(=O)N1CCN(c2cc(N)c([N+](=O)[O-])cc2F)CC1	n	n	20374	n	n	n
COc1cc(C(=O)N(Cc2ccc(F)cc2)C2CCS(=O)(=O)C2)cc(OC)c1OC (stereo not drawn)	n	n	17106	n	n	n
N#Cc1cc(-c2ccc(Cl)cc2)cnc1Sc1ccccc1	n	n	n	n	n	n
CCc1cc(C(=O)Nc2ccccc2)cs1	n	n	16734	n	n	n
CCc1cccc(OCC(O)Cn2c(N3CCCCC3)nc3c2c(=O)[nH]c(=O)n3C)c1 (stereo not drawn)	n	n	n	n	n	n
Cc1cccc(NC(=O)CC2Nc3cccc4cccc(c34)NC2=O)c1 (stereo not drawn)	u	n	17191	n	n	n
CCOc1ccc(-c2nnn(CCC(=O)O)n2)cc1OC	n	n	21762	n	n	n
Cc1ccc(C(=O)NCc2ccccn2)c(Cl)c1	n	n	n	n	n	n
COCCCn1c(C)nnc1SCC(=O)Nc1cccc(C)c1	n	n	n	n	60	n
CC(=O)c1cccc(Nc2ccc(Br)cc2)c1	n	n	n	x	x	n
Cc1cc(SCC(=O)N/N=C/c2cccnc2)nc2c(C)cccc12	n	n	n	n	n	n
COc1ccc(C2SCC(=O)Nc3c2c(C)nn3-c2ccccc2)cc1 (stereo not drawn)	n	n	n	n	n	n
Cc1ccc(C([O-])=C(C(=S)NCc2ccccc2)[n+]2cccc(CO)c2)cc1[N+](=O)[O-]	n	n	n	n	x	n
Cc1ccc(CN=c2c([N+](=O)[O-])nn(-c3ccc(Cl)cc3)n2O)cc1	n	n	n	n	n	n
O=C(NCCCN1CCCC1)c1ccc2c(c1)N(Cc1ccccc1F)C(=O)c1ccccc1S2(=O)=O	n	n	n	n	51	n
CC1CC2(C)Oc3ccccc3C3OCC1(CO)C(C)C32 (stereo not drawn)	n	n	19211	n	n	n
CCOC(=O)C1=C(C)OC(N)=C(C#N)C1c1ccsc1 (stereo not drawn)	n	n	17866	n	n	n
COc1ccc(CNC(C)(C)C)cc1Cl	n	n	16540	n	n	n
Nc1ncnc(Nc2cc(C(F)(F)F)cc(C(F)(F)F)c2)n1	n	n	n	n	n	n
COC(=O)CSc1nnc(-c2ccc(S(=O)(=O)N3CCCC3)cc2)o1	n	n	n	n	n	n
CC(C)(C)n1nnnc1C(c1cc2cc3c(cc2[nH]c1=O)OCO3)N1CCN(c2ccccc2)CC1 (stereo not drawn)	n	n	n	n	n	n
O=c1cccc2n1CC1CC2CN(Cc2cccc(Cl)c2Cl)C1 (stereo not drawn)	n	n	20838	n	n	n
CCC(=O)Nc1ccc(NCc2cccs2)cc1	n	n	n	n	n	n
COc1cccc(OCc2cc(C(=O)N(C)C3CCCCC3)no2)c1	n	n	n	n	x	n
O=Cc1ccc(-c2c(-c3ccccc3)oc3c2C(OCCCCO)CCC3)o1 (stereo not drawn)	n	n	n	x	x	n
SMILES	BoNT-A LC inh2	Anthrax LF prot	Bead autofluor	MazEF act	DUSP3 inh	BoNT-F LC inh
CCN1C(=O)CC(n2c(C)nc3ccccc32)C1=O (stereo not drawn)	n	n	n	n	n	n
COc1cccc(C(NC(C)=O)c2nc(-c3ccc4c(c3)OCO4)cs2)c1 (stereo not drawn)	n	n	n	x	x	n
Cc1ccc(S(=O)(=O)NCC(=O)OC(C)C(=O)NC2CCCCC2C)cc1C (stereo not drawn)	x	x	x	n	x	x
COC(=O)c1sccc1NC(=O)c1ccc(Br)s1	n	n	22720	n	n	n
CC1(C)NC(=O)N(CC(O)COc2ccc(-c3ccccc3)cc2)C1=O (stereo not drawn)	n	n	n	n	n	n
Cc1cc(C(N)=O)c2cc(Br)ccc2n1	n	n	20846	n	n	n
Cc1ccc(C)c(C(O)c2ncc(-c3ccccc3)[nH]2)c1 (stereo not drawn)	n	n	n	x	x	n
CCN(CC(=O)Nc1ccc(NC(C)=O)cc1)C(=O)c1ccc(N2C(=O)c3ccccc3C2=O)cc1	n	n	n	n	x	n
O=S(=O)(Nc1ccc(Cc2ccncc2)cc1)c1ccc(Cl)s1	n	n	n	n	n	n
O=C(CNc1cccc(Cl)c1)c1ccc(Br)cc1	n	n	n	n	51.3	n
C=C(C)C1CC=C(C)/C(=N/NC(=O)c2ccc(NC(=O)CCC)cc2)C1 (stereo not drawn)	u	n	16939	n	n	n
CCCCOC(=O)CSc1n[nH]c(=O)[nH]c1=O	n	n	23897	n	n	n
Cc1cccc(NC(=O)CN2C(=O)COc3ccc(Cl)cc32)c1	n	n	n	n	n	n
CC(C)C(OC(=O)C1CCCO1)C(=O)NC1CCCC1 (stereo not drawn)	n	n	18597	n	n	n
COc1ccc(OCCN2CCN(C(=O)c3ccc(OC)c(OC)c3)CC2)cc1	n	n	n	n	n	n
COc1ccc(OC)c(NC(=O)Nc2ccc3c(c2)OCO3)c1	x	x	x	n	n	x
O=C(Nc1ccc(F)cc1)N1CCOCC1	u	n	19165	n	n	n
CCOCCOC(=O)C1=C(C)NC(=O)NC1c1cc2c(cc1Br)OCO2 (stereo not drawn)	n	n	n	n	n	u
Cc1cccc2cc(C(c3nnnn3C(C)(C)C)N3CCN(C(=O)c4ccco4)CC3)c(=O)[nH]c12 (stereo not drawn)	n	n	n	n	n	n
CC(=O)Nc1ccc(NC(=O)CCCCCn2nnc3ccccc3c2=O)cc1	n	n	n	n	n	n
CCN1c2ccccc2NC2N=C(OC)C(c3ccccc3)C21 (stereo not drawn)	u	n	25940	n	n	n
O=C(NCCO)/C(=C\c1ccco1)NC(=O)c1cccs1	n	n	n	n	n	n
Cc1ccc(C)c2[nH]c(=O)c(CN(CC3CCCO3)C(=O)NC3CCCCC3)cc12 (stereo not drawn)	u	n	19956	n	n	n
O=C(c1ccc(CS(=O)(=O)c2cccc(C(F)(F)F)c2)o1)N1CCN(c2ccccn2)CC1	u	n	23435	n	n	n
CC(=O)OCC12COC3c4ccccc4OC(C)(CC1C)C3C2C (stereo not drawn)	n	n	n	n	n	n
SMILES	BoNT-A LC inh2	Anthrax LF prot	Bead autofluor	MazEF act	DUSP3 inh	BoNT-F LC inh
Cc1ccc2c(n1)sc1c(-c3ccccc3)c(C#N)c(N)nc12	n	n	n	52	n	n
COc1ccc(OC)c(N/C=C2/CCCCC2=O)c1	n	n	21967	n	n	n
CC1=CC(C)(C)N2C(=O)C3(C(C#N)=C(N)Oc4cc(O)ccc43)c3c(C)c(C)cc1c32 (stereo not drawn)	n	n	23874	n	n	n
O=C(NCc1ccco1)c1ccc(CS(=O)(=O)c2cccc(C(F)(F)F)c2)o1	n	n	22579	n	n	n
Cc1csc(CN(C)C(=O)C2CCC(=O)N(CCN(C)C)C2)n1 (stereo not drawn)	n	n	n	n	60	n
CC1(C)CC(NC(=O)c2ccc(F)cc2)CC(C)(C)N1	n	n	n	n	x	n
COCCNC(=S)NNC(=O)c1ccco1	n	n	23531	n	n	n
CCCc1cc(C(=O)NNC(=S)NCc2ccccc2)cs1	n	n	22370	n	n	n
Cc1ccc(N2C(=O)CC3(CCCC3)CC2=O)cc1	n	32	n	n	n	u
Cc1cccc(CSc2nncc(=O)[nH]2)c1	n	n	n	n	n	n
